# Source: PubChem BioAssay AID2717 (Broad Institute, 2010)
# The whole screen tested about 300,000 compounds, of which about 3,200 (1.1%) were called active. Cut-off read from the data, not from the text of the source: active = inhibition above about 75%; inconclusive = no clear call, values can overlap the other calls; inactive = below that; tested in HMLE shEcad cells. Only a selection was taken, and actives are over-represented in it overall.
# Assay: growth suppression of cancer stem-like cells – cell-based, luminescence, primary screen (AID 2717)
# Details: cancer stem cell-like cells viability, at 7.5 µM, hits give high values
row,Structure (SMILES),inhibition
1,COc1cc(/C=C2\Oc3ccc(C#Cc4ccc(O)cc4)cc3C2=O)cc(OC)c1,115% (active)
2,Cc1ccc(NC(=O)C2CCC(C(C)(C)C)CC2)cc1S(=O)(=O)N1CCOCC1 (stereo not drawn),45.1% (inactive)
3,COC(=O)Cc1ccc(Oc2ncc(C(F)(F)F)cc2Cl)cc1,-10.7% (inactive)
4,O=C(/C=C/c1ccccc1[N+](=O)[O-])OCC(=O)N1CCCC1,-16.9% (inactive)
5,CC1CCCCC1NC(=O)Cn1cnc2c1c(=O)n(C)c(=O)n2C (stereo not drawn),-15.5% (inactive)
6,O=C(/C=C/c1ccc(F)cc1)Nc1cccc(S(=O)(=O)Nc2cccc(C(F)(F)F)c2)c1,2.9% (inactive)
7,COc1ccc(C)cc1S(=O)(=O)N1CCN(S(=O)(=O)c2cc(C(=O)O)ccc2C)CC1,-3.35% (inactive)
8,CCCCn1c(-c2cccc(C)c2)nc2cc3[nH]c(=O)c(C(C)C)nc3cc21,75.5% (active)
9,Cc1cccc(C)c1Nc1nnc(SCC(=O)NCCCN2CCCC2=O)s1,-7.62% (inactive)
10,Cc1nn(-c2ccccc2)nc1C(=O)OCC(=O)N1CCCCC1C (stereo not drawn),3.22% (inactive)
11,Cc1ccc2[nH]c(=O)c(CC(=O)O)c(-c3ccccc3)c2c1,-9.95% (inactive)
12,COC(=O)N/N=C/c1cn(CCCOc2ccc(C)cc2)c2ccccc12,25.8% (inactive)
13,CC1(C)CC[C@]2(C(=O)O)CC[C@]3(C)C(=CCC4[C@@]5(C)CC[C@H](O)C(C)(C)C5[C@H](O)C[C@]43C)[C@@H]2C1 (stereo partly drawn),-4.41% (inactive)
14,O=C(COC(=O)c1cccs1)Nc1ccccc1Cl,-12.7% (inactive)
15,COc1ccc(-n2cnnc2SCC(=O)Nc2cccc([N+](=O)[O-])c2)cc1,-0.247% (inactive)
16,CSc1ncccc1C(=O)Nc1cccc(S(=O)(=O)N2CCOCC2)c1,-12.8% (inactive)
17,CCN(c1ccccc1)S(=O)(=O)c1ccc(C(=O)Nc2ccccc2OC)cc1,16.8% (inactive)
18,Cc1nnsc1C(=O)N/N=C/c1ccccc1Cl,-13.9% (inactive)
19,NS(=O)(=O)c1ccc(NC(=O)COC(=O)c2c3c(nc4ccccc24)/C(=C\c2ccc4c(c2)OCO4)CCC3)cc1,93.4% (active)
20,Cc1sc2ncnc(N3CCC(C(=O)Nc4ccc(F)cc4Cl)CC3)c2c1C,4.03% (inactive)

row,Structure (SMILES),inhibition
1,O=C(COc1ccccc1F)NNC(=O)c1cc(Br)ccc1Cl,7.13% (inactive)
2,O=C1N[C@H](Cc2c[nH]c3ccccc23)COC(=O)[C@H](Cc2ccc(F)cc2)C/C=C\C[C@H]1CC(=O)N(CCO)Cc1ccccc1,36.2% (inactive)
3,CCC(CO)Oc1cc(NC(=O)c2cccc(F)c2)c2ncn(C(C)C)c2c1 (stereo not drawn),-13.2% (inactive)
4,COc1cc(OC)cc(C(=O)N[C@H](C(=O)NNC(=O)c2ccc(Br)cc2)C(C)C)c1,-10.3% (inactive)
5,OC(CNCC1CCCO1)Cn1c2ccc(Br)cc2c2cc(Br)ccc21 (stereo not drawn),116% (active)
6,O=C(NC1C2CC3CC(C2)CC1C3)c1ccc(N2CCNCC2)c([N+](=O)[O-])c1 (stereo not drawn),52.3% (inactive)
7,Cc1ccc2c(CN3CCN(S(=O)(=O)c4ccccc4C(F)(F)F)CC3)cc(=O)oc2c1,0.831% (inactive)
8,COc1cc2c(-c3ccc4c(c3)OCO4)c(-c3ccsc3)oc(=O)c2cc1OC,8.35% (inactive)
9,CCOC(=O)[C@H]1[C@H]2COc3ccc(OC)cc3[C@@H]2N2C(=O)c3ccc(F)cc3NC(=O)[C@@]12C,9.18% (inactive)
10,COc1cccc2sc3cc(NCC[C@@H]4CCCN4C)ccc3c(=O)c12,6.75% (inactive)
11,COc1ccc(-c2cc(C(F)(F)F)nc(S(C)(=O)=O)n2)cc1OC,94.1% (active)
12,Cc1ccc(S(=O)(=O)N2CCCCC2)cc1NC(=O)CCNC(=O)c1ccccc1,-6.19% (inactive)
13,O=C(Nc1ncc([N+](=O)[O-])s1)C1COc2ccccc2O1 (stereo not drawn),54.2% (inactive)
14,O=[N+]([O-])c1ccc(N=Cc2c(O)ccc3ccccc23)cc1,12.2% (inactive)
15,O=C(CN1C(=O)NC2(CCCCCC2)C1=O)Nc1ccc([N+](=O)[O-])cc1,-18.6% (inactive)
16,O=C(NNC(=O)c1ccc(Cl)cc1Cl)c1cccs1,5.32% (inactive)
17,CC1CCCCC12NC(=O)N(CC(=O)OCc1c(F)cccc1Cl)C2=O (stereo not drawn),-8.77% (inactive)
18,O=C(COC(=O)c1cc(S(=O)(=O)N2CCOCC2)ccc1F)NC1CC1,-6.89% (inactive)
19,CC(=O)CCC(=O)c1ccc2ccccc2c1,-3.91% (inactive)
20,CC(C)Cn1c(SCC(=O)Nc2ccc(Cl)cc2F)nc(O)cc1=O,-7.16% (inactive)

row,Structure (SMILES),inhibition
1,COc1cccc(OCC(=O)Nc2ccccc2C(N)=O)c1,-7.15% (inactive)
2,CNC[C@@H]1Oc2c(NS(C)(=O)=O)cccc2C(=O)N([C@@H](C)CO)C[C@H]1C,-11.8% (inactive)
3,CC/C(=N\NC(=S)NC(C)C)c1ccc(OC(F)F)cc1,2.7% (inactive)
4,CCn1c(C)c(C)c2cc(C(=O)N3CCN(c4cccc(C)c4C)CC3)ccc21,120% (active)
5,CCN1C(=O)/C(=C\N2CCN(c3cccc(Cl)c3)CC2)SC1=S,100% (active)
6,O=C(N/N=C/c1cccc([N+](=O)[O-])c1)c1ccncc1,0.983% (inactive)
7,O=C1/C(=C\c2cccnc2)CN(Cc2ccccc2)C/C1=C\c1cccnc1,90.1% (active)
8,Cc1cc(C)c(NC(=O)C[N+](C)(C)CC(O)COc2cccc3ccccc23)c(C)c1 (stereo not drawn),-3.82% (inactive)
9,CC(C)C(NC(=O)c1c(F)cccc1F)C(=O)NNC(=O)c1ccccc1 (stereo not drawn),-4.36% (inactive)
10,Cc1oc2c(F)c(F)c(F)c(F)c2c1S(=O)(=O)Nc1cccc(C(F)(F)F)c1,97.3% (active)
11,COc1cc(-c2cc(C(=O)OCC(=O)Nc3ccc4c(c3)OCO4)c3ccccc3n2)cc(OC)c1OC,-14.5% (inactive)
12,Cc1cc(C)cc(NS(=O)(=O)c2ccc(Oc3ncc(C(F)(F)F)cc3Cl)cc2)c1,118% (active)
13,Cc1cc(OCCN2CCCC2)ccc1C(C)C,1.11% (inactive)
14,COc1cccc(CNC(C)C(=O)Nc2ccc(S(=O)(=O)N3CCCC3)cc2)c1 (stereo not drawn),10.7% (inactive)
15,COc1cc(/C=N/O)cc(Br)c1OCc1cccc(Cl)c1,80.5% (active)
16,O=C(CN1C(=O)c2ccccc2C1=O)NCc1ccc(C(=O)O)cc1,12.4% (inactive)
17,CC1=NN(c2ccccc2)C(=O)C1C(=O)c1ccc([N+](=O)[O-])cc1 (stereo not drawn),-1.87% (inactive)
18,COc1ccc2c(c1)O/C(=C\c1ccccc1O)C2=O,-1.63% (inactive)
